system: CIT; conditions: concentration: 1 μM, replicates: in singlicate; n = 1
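Also: KINOMEscan kinase panel screen.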

Structure (SMILES) | %Inh
COc1ccc(Nc2nccc(N3CCC(NC(=O)c4cc5ccccc5s4)C3)n2)cc1 (centres unmarked) [GSK1379738] | 0%
Cc1ccc(-c2nc(Nc3ccncc3)c3ccccc3n2)s1 [GSK189015] | 42%
Cn1cncc1C(=O)NC1CCN(c2ccnc(Nc3ccc(F)cc3)n2)C1 (centres unmarked) [GSK1379717] | 0%
COc1ccc(Nc2nccc(N3CCC(NC(=O)C(C)c4ccc(Cl)cc4)C3)n2)cc1 (centres unmarked) [GSK1379735] | 26%
COc1nccc(-c2c(-c3ccc(F)cc3)ncn2CCCN2CCOCC2)n1 [SB-282852] | 17%
Cc1ccccc1Cn1ccn2c(=O)cc(N3CCOCC3)nc12 [GSK2269905] | 3%
CS(=O)(=O)CCNCc1nc(-c2ccc3ncnc(Nc4ccc5c(cnn5Cc5ccccc5)c4)c3c2)cs1.Cl.Cl [GW569716] | 34%
O=C1NC(=O)C(c2ccc(Cl)cc2)=C1Nc1ccc(O)cc1 [SB-340867] | 0%
Cc1cccc2c(-c3ccncn3)c(-c3ccc(F)cc3)nn12 [GW515532] | 82%
Cn1cncc1-c1cc2c(Nc3ccc(OCc4ccccc4)cc3)ncnc2cn1 [GW281179] | 6%
CCn1c(-c2ccccc2)nc2cnccc21 [SB-733416] | 23%
Nc1ncnc2occ(-c3ccc4c(c3)CCN4C(=O)Cc3cc(F)ccc3F)c12 [GSK2645446] | 0%
c1ccc(-c2ccnc3[nH]ccc23)cc1 [SB-693578] | 3%
O=C(Nc1n[nH]c2cc(-c3ccsc3)ccc12)C1CC1 [SB-732932] | 0%

Source: paper PMC5540273 (PLoS ONE, 2017)
